# According to PubChem BioAssay (NCATS):
# Inconclusive results are not listed. The source made the active and inactive calls. The call rests on the fitted dose curve; in most records, active means well fitted cell-killing curve with a large enough effect; inconclusive means small, poorly fitted or top-dose-only effect; inactive means flat fitted curve, though single readings scatter.
# Experiment: Cellular viability qHTS for adrenocortical cancer (ACC) cell line NCI-H295R (AID 1963990); further: nearly all actives have a fitted effect of over 60% in size
# Conditions: CellTiter-Glo ATP luminescence, 48 h; series mostly up to 46.1 µM; activity change, negative = viability loss: at the top concentration
# Description: PI: Naris Nilubol, MD Surgical Oncology Program, National Cancer Institute (NCI) National Institute of Health (NIH), Bethesda, Maryland Adrenocortical cancer (ACC) is a rare malignancy with poor survival outcomes and few treatment options. Currently, mitotane is the only FDA-approved therapy for ACC. Although adjuvant radiation therapy is rarely utilized, it has the potential to improve survival in select cases. Through a quantitative high-throughput drug screen (qHTS), we identified auranofin (AF), a thioredoxin reductase (TXNRD) inhibitor, as a promising candidate drug. This study aims to evaluate whether AF can enhance the efficacy of radiation therapy in the treatment of ACC. Two human ACC cell lines, SW-13 and NCI-H295R, were screened using the National Center for Advancing Translational Sciences (NCATS) Pharmaceutical Collection (NPC) and the Mechanism Interrogation PlatE (MIPE) library (~4,991 compounds). CellTiter-Glo (Cat # G7570, Promega, Madison, WI) was utilized to measure cell viability. Described herein are the results of the corresponding viability assay.
# PROTOCOL TABLE (as described by Inglese J, Shamu CE and Guy RK. 2007) SEQUENCE No. (e.g., 1, 2, 3, etc.); […] (e.g., Cells, Incubation, Reagent, etc.); VALUE; DESCRIPTION. 1; Cells; 5 uL; white, solid-bottom, 1536-well tissue-culture treated plates. 2; Time; overnight culture at 37C with 5% CO2. 3; Compounds and control; 23 nL; Kalypsis pin tool (Wako USA) equipped with a 1536-well pin head to transfer to the assay plates. 4; Time; 48 hours; 37C with 5% CO2. 5; Reagent; 4 uL; CellTiter-Glo luminescent substrate mix. 6; Time; 20 min at room temperature. 7; Detection; Luminescence; ViewLux plate reader NOTES (numbers refer to Sequence numbers above) 1. NCI-H295R cells were harvested from a T175 flask and resuspended in ITS-supplemented DMEM serum-free medium at a concentration of 300 000 cells/mL. Then 5 uL of resuspended cells were dispensed into each well of white, solid-bottom, 1536-well tissue-culture-treated plates using a multidrop combi dispenser. The plates were covered with stainless steel gasket lids. 2-3. The plates were cultured overnight at 37C with 5% CO2. Twenty-three nL of compounds (eight selected concentrations from the NPC / MIPE) or positive control (10 mM stock of bortezomib) in DMSO was transferred to each well of the assay plate using a pin tool (Kalypsys, San Diego, CA, USA). The final concentration of the compounds in the 5 uL assay volume ranged from 0.5 nM to 46 uM. 4-6. After 48 hours of incubation at 37C and 5% CO2, 4 uL of CellTilter-Glo luminescent substrate mix (Promega, Madison, WI, USA) was added to each well. Then the plates were incubated for 20 minutes at room temperature. 7. After incubation, luminescence was measured using a ViewLux plate reader (PerkinElmer, Waltham, MA, USA) with a clear filter was used to measure the number of metabolically competent cells. To determine compound activity in the qHTS assay, the titration-response data for each sample was plotted and modeled by a four-parameter logistic fit yielding IC50 and efficacy (maximal response) values. Raw plate reads for each titration point were normalized relative to positive control ([…], 100% inhibition) and DMSO-only wells (basal, 0%). REFERENCES: Inglese J, Shamu CE and Guy RK, Reporting data from high throughput screening of small molecule libraries, Nature Chemical Biology, 2007, 3(8): 438-441. doi.org/10.1038/nchembio0807-438.
SMILES,"activity change, negative = viability loss",Potency
CC(C)C(=O)Nc1cccc(C(F)(F)F)c1,-16.3% (inactive),
CCOc1ccccc1OCC1CNCCO1 (stereo not given),-2.61% (inactive),
O=S(=O)(Nc1ccc(-c2cccnc2)c2cccnc12)c1cccc(C(F)(F)F)c1,,3.98 µM (active)
Cc1cccc(C)c1OCC(C)N (stereo not given),-1.74% (inactive),
OCCCNc1cc(-c2ccnc(Nc3cccc(Cl)c3)n2)ccn1,,0.316 µM (active)
CCC(=O)O[C@]1(C(=O)SCF)[C@H](C)C[C@H]2[C@@H]3C[C@H](F)C4=CC(=O)C=C[C@]4(C)[C@@]3(F)[C@@H](O)C[C@@]21C,-29.1% (inactive),
COc1ccc(F)c(F)c1C(=O)c1cnc(NC2CCN(S(C)(=O)=O)CC2)nc1N,,3.16 µM (active)
Cc1cc(Oc2ccc3nc(COc4ccc(CC5SC(=O)NC5=O)cc4)n(C)c3c2)cc(C)c1N (stereo not given),15.1% (inactive),
CCc1ccc(C(=O)Nc2cc(CN3CCN(C)CC3)cc(C(F)(F)F)c2)cc1C#Cc1cnc2ccnn2c1,,7.94 µM (active)
COc1cc(OC)c2c(=O)[nH]c(-c3cc(C)c(OCCO)c(C)c3)nc2c1,-27.6% (inactive),
Cc1cccc(C)c1NC(=O)CN1CCCC1,-19.9% (inactive),
O=c1cc[nH]c(=O)[nH]1,3.09% (inactive),
C[C@@H]1COCCN1c1cc(=O)n2c(n1)N(Cc1cncc(Cl)c1)[C@H](C(F)(F)F)CC2,9.4% (inactive),
CC12CCC(CC1)C(C)(C)O2,-7.9% (inactive),
CN/C(=C\[N+](=O)[O-])NCCSCc1csc(CN(C)C)n1,-18% (inactive),
Cc1ccc(Nc2nnc(Cc3ccncc3)c3ccccc23)cc1Br,-17.8% (inactive),
O=C(O)CCC=CCC[C@@H]1[C@H](N2CCCCC2)[C@@H](O)C[C@@H]1OCc1ccc(-c2ccccc2)cc1,-20.4% (inactive),
CC(C)c1c2cc(-c3ccnc(NC4CCC(NC5CCOCC5)CC4)n3)ccc2nn1C (stereo not given),,0.447 µM (active)
N#Cc1ccc(N(Cc2ccc(Br)cc2)n2cnnc2)cc1,-0.243% (inactive),
COc1cc(C)c(Sc2cnc(NC(=O)c3ccc(CNC(C)C(C)(C)C)cc3)s2)cc1C(=O)N1CCN(C(C)=O)CC1 (stereo not given),,8.91 µM (active)

SMILES,"activity change, negative = viability loss",Potency
CC[C@]12C=CCN3CC[C@@]4(c5cc([C@@]6(C(=O)OC)CC7C[C@@H](C(C)(F)F)CN(Cc8c6[nH]c6ccccc86)C7)c(OC)cc5N(C)[C@H]4[C@@](O)(C(=O)OC)[C@@H]1OC(C)=O)[C@@H]32 (stereo not given in full),,0.708 µM (active)
COc1cc(N2CCN(C)CC2)ccc1Nc1nccc(-c2cn(C)c3cnccc23)n1,,25.1 µM (active)
O=C(c1ccccc1)C(O)c1ccccc1 (stereo not given),-27% (inactive),
CC(C)(O)CS(=O)(=O)Nc1ccc2c(c1)CCN(C(=O)COc1cccnc1)C2,,0.112 µM (active)
Cc1cccc(N(C)C(=S)Oc2ccc3ccccc3c2)c1,-19.2% (inactive),
CC(O)(P(=O)(O)O)P(=O)(O)O,-21.9% (inactive),
O=C(O)CCCCC(=O)O,-1.44% (inactive),
C[C@]12CC[C@H](O)CC1=CC[C@@H]1[C@@H]2CC[C@]2(C)C(c3cccnc3)=CC[C@@H]12,-11.7% [at 20 µM] (inactive),
CN(C)Cc1c(C(=O)NCCOc2ccc(C(=O)NO)cc2)oc2ccccc12,,0.794 µM (active)
O=C(Nc1nnc(-c2ccco2)o1)c1cc(-c2ccccc2)nc2ccccc12,,10 µM (active)
Cc1cc(NC(=O)Nc2ccc(N(C)C)cc2)c2cc(F)cc(F)c2n1,-20.7% [at 20 µM] (inactive),
CCCCCCCCOc1ccc(C(=O)c2ccccc2)c(O)c1,0.433% (inactive),
O=C(O)CCCc1ccccc1,-2.67% (inactive),
CC(C)c1cnn2c(NCc3ccccc3)cc(NCCCCCCN)nc12,,25.1 µM (active)
Cc1ccc(-c2nn(C(C)(C)CNC(=O)c3ccncc3)c3ncnc(N)c23)cc1,,8.91 µM (active)
CC(CC(C#N)(c1ccccc1)C(C)C)N(C)C (stereo not given),-17.7% (inactive),
O=C(Nc1ccc(Oc2ccnc3[nH]ccc23)c(F)c1)c1cccn(-c2ccc(F)cc2)c1=O,-29.3% (inactive),
Cc1ccc(O)cc1,-0.726% (inactive),
CC(C)=CCC[C@@](C)(O)[C@H]1CC=C(C)CC1,5.69% (inactive),
CCCCCCCC(=O)[O-].CCCCCCCC(=O)[O-].[Zn+2],-9.31% (inactive),
